The record followed here is PubChem BioAssay (Tox21).

A number with no mark means an inactive call. Results filed as inconclusive are left out. Calls of active or inactive are those of the source. Unless noted, calls follow the shape of the dose curve; as a rule, active = well fitted curve in the direction sought with a large enough effect in the repeat runs; inconclusive = weak or mixed curves; inactive = no such curve, though single readings can be large; an effect the other way counts as inactive or inconclusive.

Assay [1] has as its target Progesterone receptor (Homo sapiens) (UniProt P06401). Description: qHTS assay to identify small molecule agonists of the progesterone receptor (PR) signaling pathway (AID 1346784; calls by dose curve; also: nearly all actives have a fitted effect of over 30% in size). The method in brief:
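HEK 293T PR-UAS-bla reporter cells, 2% charcoal-stripped FBS; 6 hr settle at 37C/5% CO2, compound (DMSO) 16 hr, LiveBLAzer B/G FRET substrate 2 hr RT, fluorescence intensity read.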

A short description of assay [2]: qHTS assay to identify small molecule antagonists of the progesterone receptor (PR) signaling pathway - cell viability counter screen (AID 1346798). Also: series mostly up to about 92 µM; nearly all actives have a fitted effect of over 50% in size. The method in brief:
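Luminescence readout (CellTiter-Glo, 30 min, RT) of viability in PR-UAS-bla HEK293T cells exposed to compound and R5020 agonist for 16 hr at 37C, 5% CO2; run in the same wells as the beta-lactamase reporter read.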
In general terms: Quantitative high-throughput screening tests each substance at several concentrations.

Assay [3] in a line: qHTS assay to identify small molecule agonists of the progesterone receptor (PR) signaling pathway - cell viability counter screen (AID 1346799; calls by dose curve; also: nearly all actives have a fitted effect of over 45% in size). The method in brief:
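HEK293T PR-UAS-bla, 3,000 cells/well, 2% charcoal-stripped FBS; 6 h settle, compound 16 h at 37C/5% CO2; LiveBLAzer 2 h RT, then CellTiter-Glo 30 min RT, luminescence read.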

The nature of assay [4]: qHTS assay to identify small molecule antagonists of the TGF-beta/Smad signaling pathway - cell viability counter screen (AID 1346824). Also: nearly all actives have a fitted effect of over 50% in size. The method in brief:
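SBE-bla HEK 293T cells, incubated overnight, then compound plus 0.25 ng/mL TGF-beta1 (stock added) for 5 hr at 37 C. Viability was read in the same wells by CellTiter-Glo luminescence after 30 min at room temperature.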

The nature of assay [5]: qHTS assay to identify small molecule agonists of the TGF-beta/Smad signaling pathway - cell viability counter screen (AID 1346829). Also: top concentration of the series differs between compounds; nearly all actives have a fitted effect of over 45% in size. The method in brief: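 Tox21 qHTS format: SBE-bla HEK 293T cells treated with DMSO-dissolved compounds for 5 hr; CellTiter-Glo luminescence after 30 min at room temperature.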
The nature of assay [6]: qHTS assay to identify small molecule agonists of the TGF-beta/Smad signaling pathway (AID 1346859; active = well fitted activation curve with a large enough effect in the signal ratio in the repeat runs, not every such curve was filed as active; the % refers to the signal ratio; also: series mostly up to about 77 µM). In outline: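 Read-out: fluorescence at 460 and 530 nm (405 nm excitation) after a 2 hr room-temperature incubation with beta-lactamase FRET substrate. SBE-bla HEK 293T cells had been treated with test compounds for 5 hr at 37 C.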
Assay [7] concerns the target Thyrotropin-releasing hormone receptor (Homo sapiens) (UniProt P34981). Description: qHTS assay to identify small molecule antagonists of the thyrotropin-releasing hormone receptor (TRHR) signaling pathway (AID 1346877; active = well fitted inhibition curve with a large enough effect in the repeat runs, not every such curve was filed as active; also: series mostly up to about 51 µM). The method in brief:
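TRHR-expressing HEK293 cells were seeded, cultured 18 h at 37 °C, then loaded with calcium dye for 2 h. Compounds were pre-incubated 5 min at room temperature before 1 nM TRH (final) was added, and kinetic fluorescence was recorded for 3 min.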

For assay [8] the target is unchanged. Description: qHTS assay to identify small molecule agonists of the thyrotropin-releasing hormone receptor (TRHR) signaling pathway (AID 1346891; calls by dose curve; also: series mostly up to about 58 µM). In outline:
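HEK293/TRHR cells, 1500 per well, 18 h 37 °C; Ca dye 2 h 37 °C; pin-tool compound addition (agonist mode); kinetic fluorescence 3 min, 1 s reads; 15 concentrations, triplicate.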

Assay [9] can be described thus: Human pregnane X receptor (PXR) small molecule agonists, qHTS cell viability counter screen (AID 1346977). Also: nearly all actives have a fitted effect of over 50% in size. In outline:
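Fluorescence read-out (CellTiter-Fluor) of viability in PXR-Luc HepG2 cells, multiplexed with the luciferase agonist read. Compounds in DMSO added after 5hr plating; 24hr total exposure at 37C, 5% CO2.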

Assay [10] is described as follows: Caspase-3/7 induction in HepG2 cells by small molecules, qHTS assay (AID 1346978). Also: nearly all actives have a fitted effect of over 15% in size. The method in brief:
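Wild-type HepG2 cells, 2,000/well, settled 5 hr at 37 C and 5% CO2, then compound-treated for 17 hr; caspase-3/7 activity read by luminescent Caspase-Glo 3/7 after 30 min at room temperature.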

Assay [11] can be described thus: Caspase-3/7 induction in CHO-K1 cells by small molecules, qHTS cell viability counter screen (AID 1346979). Also: nearly all actives have a fitted effect of over 35% in size. The method in brief: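 CHO-K1 wt, 1,500 cells/well; 5hr pre-incubation 37C/5% CO2; compound pin transfer (DMSO); 16hr exposure; CellTiter-Fluor added, 1hr, fluorescence read.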
The nature of assay [12]: Caspase-3/7 induction in CHO-K1 cells by small molecules, qHTS assay (AID 1346980). Also: nearly all actives have a fitted effect of over 15% in size. In outline:
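Wild-type CHO-K1 cells exposed to compounds for 17hr at 37 C, 5% CO2. Caspase-3/7 activity then measured by Caspase-Glo 3/7 luminescence after 30min at room temperature.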

Assay [13] can be described thus: Caspase-3/7 induction in HepG2 cells by small molecules, qHTS cell viability counter screen (AID 1346981). Also: series mostly up to about 92 µM; nearly all actives have a fitted effect of over 30% in size. The method in brief: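 Wild-type HepG2 cells (2,000/well) were allowed to settle for 5 hr at 37 C, 5% CO2, then dosed with compounds in DMSO by pin transfer. After 16 hr at 37 C, CellTiter-Fluor was added and fluorescence read 1 hr later.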
Assay [14] concerns the target Cytochrome P450 2C19 (Homo sapiens) (UniProt P33261). The assay can be described thus: Cytochrome P450 Family 2 Subfamily C Member 19 (CYP2C19) small molecule antagonists: luciferase reporter qHTS assay (AID 1671197). Also: nearly all actives have a fitted effect of over 65% in size. Also: potency is read from the fitted curve at half-maximal effect. The method in brief: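 Relative luminescence units recorded 20 min after the detection reagent stopped a 1 h, 37C CYP2C19 reaction on proluciferin substrate, which was started by NADPH regeneration following 10 min room-temperature compound preincubation; ketoconazole positive control.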

Assay [15] deals with Nuclear receptor subfamily 1 group I member 2 (Homo sapiens) (UniProt O75469). The assay can be described thus: Human pregnane X receptor (PXR) small molecule agonists, qHTS assay (AID 1346982). Also: nearly all actives have a fitted effect of over 35% in size. Also: potency is read from the fitted curve at half-maximal effect. In outline:
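PXR-Luc HepG2 cells (CYP3A4 promoter-driven luciferase) were seeded in medium with 5% charcoal-stripped FBS, left 5 hr at 37 C, then exposed to compounds in DMSO for 24 hr. Luminescence was read after ONE-Glo addition.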

The target in assay [16] is Cytochrome P450 2D6 (Homo sapiens) (UniProt P10635). The assay can be described thus: Cytochrome P450 Family 2 Subfamily D Member 6 (CYP2D6) small molecule antagonists: luciferase reporter qHTS assay (AID 1671196). Also: nearly all actives have a fitted effect of over 50% in size. Also: potency is read from the fitted curve at half-maximal effect. In outline: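 CYP2D6 enzyme–substrate mix was held with compound for 10 min at room temperature, then NADPH regeneration solution was added and the reaction ran 1 h at room temperature. Luciferin product was detected by luminescence after 20 min with detection reagent.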

For assay [17], the target named is Nuclear receptor subfamily 1 group I member 2 (Homo sapiens) (UniProt O75469). Description: CYP3A4 induction through human pregnane X receptor (PXR) by small molecules, qHTS assay (AID 1346984). Also: nearly all actives have a fitted effect of over 40% in size. The method in brief: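 DPX-2 cells (HepG2 co-transfected with PXR and CYP3A4 promoter-luciferase) treated with compounds 24 h at 37C; luciferin-IPA CYP3A4 substrate 3uM final added for 3 h, then One-Glo; luminescence read. qHTS format.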

For assay [18] the target is unchanged. Description: Human pregnane X receptor (PXR) activation by small molecules, qHTS assay (AID 1346985). Also: potency is read from the fitted curve at half-maximal effect; nearly all actives have a fitted effect of over 40% in size. In outline:
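DPX-2 cells (HepG2 co-transfected with a PXR response element and a CYP3A4-promoter luciferase construct) were seeded at 2,000 per well, rested 5 hr at 37C, then exposed to DMSO-dissolved compounds for 24 hr. Activation was read as luciferase luminescence.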

Assay [19] addresses Progesterone receptor (Homo sapiens) (UniProt P06401). Description: qHTS assay to identify small molecule antagonists of the progesterone receptor (PR) signaling pathway (AID 1346795; active = well fitted inhibition curve with a large enough effect in the signal ratio in the repeat runs, not every such curve was filed as active; the % refers to the signal ratio). In outline: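 Beta-lactamase reporter, HEK293T PR-UAS-bla line; 2% charcoal-stripped FBS; 6 hr pre-incubation, 37C/5% CO2. Compound + R5020 1 nM final, 16 hr. LiveBLAzer B/G FRET substrate, 2 hr RT; fluorescence intensity read.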

Chain of Cytochrome P450 2C19 (Homo sapiens) (P33261 whole entry, looked up): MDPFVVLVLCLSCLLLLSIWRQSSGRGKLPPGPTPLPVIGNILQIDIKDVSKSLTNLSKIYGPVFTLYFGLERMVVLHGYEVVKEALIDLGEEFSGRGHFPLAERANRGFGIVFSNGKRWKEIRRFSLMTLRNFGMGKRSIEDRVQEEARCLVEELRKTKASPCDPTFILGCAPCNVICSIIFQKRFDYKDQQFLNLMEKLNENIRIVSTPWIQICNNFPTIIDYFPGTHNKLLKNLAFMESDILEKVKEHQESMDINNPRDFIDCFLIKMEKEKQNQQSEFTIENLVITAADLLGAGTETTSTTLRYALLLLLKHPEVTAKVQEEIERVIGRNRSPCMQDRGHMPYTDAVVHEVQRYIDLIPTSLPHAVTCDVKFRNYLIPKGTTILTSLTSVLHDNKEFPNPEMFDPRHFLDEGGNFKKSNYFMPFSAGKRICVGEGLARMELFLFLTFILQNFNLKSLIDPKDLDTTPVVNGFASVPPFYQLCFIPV
Chain of Nuclear receptor subfamily 1 group I member 2 (Homo sapiens) (O75469 whole entry, looked up): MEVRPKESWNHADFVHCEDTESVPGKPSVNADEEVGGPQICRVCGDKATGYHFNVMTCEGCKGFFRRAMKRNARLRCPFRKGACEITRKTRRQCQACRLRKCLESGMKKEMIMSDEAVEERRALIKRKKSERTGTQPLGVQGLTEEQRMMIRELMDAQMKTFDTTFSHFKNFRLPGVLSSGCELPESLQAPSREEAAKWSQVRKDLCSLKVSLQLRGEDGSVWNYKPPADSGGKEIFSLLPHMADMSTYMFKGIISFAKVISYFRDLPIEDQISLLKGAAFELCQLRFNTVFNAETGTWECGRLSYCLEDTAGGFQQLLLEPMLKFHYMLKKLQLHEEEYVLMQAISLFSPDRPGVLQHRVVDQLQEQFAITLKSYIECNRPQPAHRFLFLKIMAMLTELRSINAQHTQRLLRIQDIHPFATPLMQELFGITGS
Chain of Progesterone receptor (Homo sapiens) (P06401 whole entry, looked up): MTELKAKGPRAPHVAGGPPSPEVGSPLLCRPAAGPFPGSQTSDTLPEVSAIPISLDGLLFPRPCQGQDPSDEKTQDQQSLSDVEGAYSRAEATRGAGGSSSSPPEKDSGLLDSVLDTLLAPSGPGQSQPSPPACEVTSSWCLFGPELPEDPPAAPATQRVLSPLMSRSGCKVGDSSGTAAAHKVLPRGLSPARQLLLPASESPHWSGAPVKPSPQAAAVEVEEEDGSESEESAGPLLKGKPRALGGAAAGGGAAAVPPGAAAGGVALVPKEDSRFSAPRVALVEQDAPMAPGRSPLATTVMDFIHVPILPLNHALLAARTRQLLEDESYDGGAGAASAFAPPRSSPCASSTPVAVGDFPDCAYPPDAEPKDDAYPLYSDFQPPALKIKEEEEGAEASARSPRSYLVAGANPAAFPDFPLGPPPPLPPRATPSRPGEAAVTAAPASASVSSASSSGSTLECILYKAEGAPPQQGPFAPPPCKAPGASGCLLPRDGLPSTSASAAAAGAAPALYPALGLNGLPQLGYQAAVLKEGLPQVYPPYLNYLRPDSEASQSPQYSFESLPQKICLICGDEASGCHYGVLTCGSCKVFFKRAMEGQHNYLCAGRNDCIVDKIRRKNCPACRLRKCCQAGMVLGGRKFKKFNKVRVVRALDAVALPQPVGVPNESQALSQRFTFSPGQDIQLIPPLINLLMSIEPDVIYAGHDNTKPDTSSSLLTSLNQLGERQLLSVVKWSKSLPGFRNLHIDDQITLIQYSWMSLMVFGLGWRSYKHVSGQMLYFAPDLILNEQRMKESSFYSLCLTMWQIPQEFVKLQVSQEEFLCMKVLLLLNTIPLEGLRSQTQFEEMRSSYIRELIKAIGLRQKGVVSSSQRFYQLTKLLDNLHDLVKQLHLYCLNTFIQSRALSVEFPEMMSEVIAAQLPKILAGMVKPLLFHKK
Chain of Thyrotropin-releasing hormone receptor (Homo sapiens) (P34981 whole entry, looked up): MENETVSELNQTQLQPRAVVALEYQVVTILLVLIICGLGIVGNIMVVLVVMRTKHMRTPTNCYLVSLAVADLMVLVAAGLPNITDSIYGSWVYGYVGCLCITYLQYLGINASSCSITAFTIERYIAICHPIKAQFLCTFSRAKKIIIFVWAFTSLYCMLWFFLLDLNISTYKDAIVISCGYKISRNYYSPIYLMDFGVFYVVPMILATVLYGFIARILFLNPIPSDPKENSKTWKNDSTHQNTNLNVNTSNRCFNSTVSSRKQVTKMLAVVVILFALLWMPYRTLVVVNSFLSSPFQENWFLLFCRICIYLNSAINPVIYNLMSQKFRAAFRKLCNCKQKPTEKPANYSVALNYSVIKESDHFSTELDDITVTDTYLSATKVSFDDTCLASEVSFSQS
Chain of Cytochrome P450 2D6 (Homo sapiens) (P10635 whole entry, looked up): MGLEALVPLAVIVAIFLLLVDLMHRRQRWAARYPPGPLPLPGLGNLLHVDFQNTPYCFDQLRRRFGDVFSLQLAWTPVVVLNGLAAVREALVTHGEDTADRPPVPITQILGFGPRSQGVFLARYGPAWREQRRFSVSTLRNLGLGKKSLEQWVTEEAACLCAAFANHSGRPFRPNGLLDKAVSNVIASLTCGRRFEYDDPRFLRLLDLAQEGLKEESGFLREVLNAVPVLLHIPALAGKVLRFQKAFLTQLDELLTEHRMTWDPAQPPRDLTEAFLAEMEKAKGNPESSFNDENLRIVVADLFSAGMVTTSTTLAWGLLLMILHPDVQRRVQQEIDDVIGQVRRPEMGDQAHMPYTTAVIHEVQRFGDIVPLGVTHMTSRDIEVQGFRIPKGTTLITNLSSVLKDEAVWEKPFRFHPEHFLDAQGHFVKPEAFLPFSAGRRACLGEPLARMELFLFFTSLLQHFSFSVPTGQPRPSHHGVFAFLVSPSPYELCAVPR

Regarding `CCOCC(C)O` (stereo not drawn), the Potency entry in assay [1], in assay [2], in assay [3], in assay [8], in [9] and in assay [11] was “inactive” each time. Besides, the Potency result in assay [13] and in [14] was “inactive” in each case. Moreover, the compound was called inactive in assay [4], in assay [5], in assay [6], in assay [7], in assay [10] and in [12].
`O=C(c1ccccc1)C1(O)CCCCC1`: the Potency result in assay [1], in assay [2], in assay [3], in assay [8], in [9] and in assay [11] was “inactive” in each case. Further, the Potency result in assay [13], in [15] and in assay [16] was “inactive” in each case. Besides, the result in assay [4], in assay [5], in assay [6], in assay [7], in assay [10] and in assay [12] was inactive. Moreover, in assay [14], the Potency was 11.2 µM (active).
With `COc1ccnc(CS(=O)c2nc3cc(OC(F)F)ccc3[nH]2)c1OC` (stereo not drawn), the Potency result in assay [1], in assay [2], in [3], in assay [9], in assay [11] and in [13] was “inactive” throughout. The compound was classed as inactive in assay [4], in [5], in assay [6] and in assay [10]. Moreover, the Potency in [15] was 24.5 µM (active); in assay [16] it was 12.7 µM (active).
For `N[C@@H](CCC(=O)O)C(=O)O`, the Potency result in assay [1], in assay [2], in assay [3], in assay [8], in [9] and in assay [11] was “inactive” each time. For the same compound, the Potency result in assay [13] and in assay [15] was “inactive” each time. The compound was classed as inactive in [4], in assay [5], in assay [6] and in assay [7]. The Potency in [14] is 71 µM (active).
`CCOC(=O)c1cnc2c(cnn2CC)c1NN=C(C)C`: the Potency result in [1], in [2], in assay [3], in assay [8], in [9] and in assay [11] was “inactive” throughout. Further, the Potency result in [13] and in assay [17] was “inactive” throughout. The outcome in [4], in assay [5], in [6], in assay [7] and in assay [12] was inactive. Also, the Potency in [18] is 8.91 µM (active); in assay [14], 30.9 µM (active).
Take `COCCOCC(OC)OC`: the Potency result in assay [1], in assay [2], in assay [3], in assay [8], in assay [9] and in assay [11] was “inactive” throughout. Further, the Potency entry in [13] and in assay [15] was “inactive” throughout. Also, the outcome in assay [4], in assay [5], in [6], in assay [7] and in assay [12] was inactive.
Regarding `OCCCCCO`, the Potency entry in assay [1], in assay [19], in assay [3], in assay [8], in assay [9] and in assay [11] was “inactive” throughout. Moreover, the Potency result in [13], in assay [15] and in assay [14] was “inactive” each time. The result in assay [4], in [5], in assay [6], in assay [7], in assay [10] and in [12] was inactive.
